From PubChem BioAssay AID1159524 (National Center for Advancing Translational Sciences (NCATS), 2015)
Among all 410,000 compounds or so, about 5,100 (1.2%) were called active. Another 8% or so got no clear call; they are omitted. The full list was thinned out, with actives kept by preference. Values without a mark were called inactive. Calls come from the whole dose curve; tested in HEK293T cells.

experiment: High Throughput Screening for Foot and Mouth Disease Virus Antivirals; conditions: FMDV antiviral cell-based qHTS; series mostly up to 57.9 µM; activity change, negative = inhibition: at the top concentration; note: read-out not given here; nearly all actives have a fitted effect of over 45% in size
% is set by controls: 0 for no effect and ±100 for the full control effect; potency is the fitted concentration of half-maximal effect.

SMILES	activity change, negative = inhibition	Potency
Cc1cc(S(=O)(=O)N2CCOCC2)ccc1OCC(=O)N1CCOCC1	-0.573%	–
Oc1ccc2c(c1)OCC1c3cc4c(cc3OC21)OCO4 (configuration not stated)	20.9%	–
CC1CCCCC1NC(=O)c1cc(=O)[nH]c2ccccc12 (configuration not stated)	5.79%	–
O=C(CSc1nc2c(c(=O)[nH]1)CN(Cc1ccc3c(c1)OCO3)CC2)Nc1cc(F)ccc1F	6.05%	–
COc1ccc(OCCCn2c(C3CC(=O)N(c4ccc(F)cc4)C3)nc3ccccc32)cc1 (configuration not stated)	-10.8%	–
CCN1CCC(O)(/C=C/c2ccc(C)cc2)C(C(=O)/C=C/c2ccc(C)cc2)C1 (configuration not stated)	–	28.2 µM (active)
c1ccc(Nc2nc(N3CCOCC3)c3ccccc3n2)cc1	–	11.2 µM (active)
Cc1ncc2c(c1CNS(=O)(=O)N(C)C)CCN(C(=O)c1ccccc1F)C2	-10.2%	–
Cc1ccc(C)n1-c1nnc(N2CCC(C(=O)NCc3ccc(F)cc3)CC2)s1	-25.1%	–
COc1ccc(C(=O)Nc2nc(-c3ccc(S(=O)(=O)N4CCOCC4)cc3)cs2)cc1	–	7.94 µM (active)
CC(C)c1nccn1S(=O)(=O)c1cc([N+](=O)[O-])ccc1Cl	-7.03%	–
c1cncc(-c2nc(N3CCNCC3)c3ccccc3n2)c1	-4.3%	–
COc1ccc(C(CCN(Cc2ccc(OC)c(OC)c2)C(=O)CCl)c2ccccc2)cc1 (configuration not stated)	–	31.6 µM (active)
O=C(/C=C/Sc1ncn[nH]1)c1ccc(Cl)cc1	–	28.2 µM (active)
O=C(COC(=O)c1n[nH]c2ccccc12)Nc1ccccc1Br	54.3%	–
CSc1ccc(CCNC(=O)c2ccc3c(c2)nc2n3CCOC2)cc1	-16.6%	–
Cc1ccc(S(=O)(=O)N2CCC(C(=O)Nc3cc(C)ccc3C)CC2)cc1	-22.2%	–
Cc1onc(-c2c(F)cccc2Cl)c1C(=O)Nc1cccc(S(=O)(=O)N2CCCCC2)c1	-23.2%	–
Cc1ccc(-c2csc(NC3OC(=O)c4ccccc43)n2)cc1 (configuration not stated)	–	20 µM (active)
COc1ccc(CNC(=O)c2ccc(NC(=O)N3CC4CCCN4c4ccccc43)cc2)cc1 (configuration not stated)	-8.63%	–
CCCc1nc(SCC(=O)N2CCCC2)c2c(=O)n(C)c(=O)n(C)c2n1	-3.3%	–
CCCSc1ncc(Cl)c(C(=O)Nc2c(C(=O)Nc3ccccc3)oc3ccccc23)n1	-12.2%	–
CCOC(=O)[C@]12Cc3cc(OC)ccc3[C@H]1N(C(C)C)C(=O)c1ccccc12	–	31.6 µM (active)
Cc1cc(-c2ccnc(-n3ncc(C(=O)NC(C)(C)CO)c3C3CC3)n2)c(C)s1	6.73%	–

SMILES	activity change, negative = inhibition	Potency
O=C(Cc1ccc(Cl)cc1)NCC(c1cccs1)S(=O)(=O)c1ccc(Cl)cc1 (configuration not stated)	-11.8%	–
CC(C)C1=CC2=CC[C@H]3[C@](C)(C(=O)O)CCC[C@]3(C)C2CC1 (some centres not stated)	-0.372%	–
O=c1cc(CN2CCN(S(=O)(=O)/C=C/c3ccccc3)CC2)c2ccc(O)cc2o1	-8.35%	–
N[C@@H](C(=O)O)c1ccc(P(=O)(O)O)cc1	-0.445%	–
CCN(CCCNC(=O)Cn1ncc2c([nH]c3ccccc32)c1=O)c1cccc(C)c1	-8.64%	–
CCc1ccc(C(=O)NNC(=O)C2CCN(c3ncnc4sc(C)c(C)c34)CC2)cc1	–	31.6 µM (active)
CN(C)C1CN(Cc2cn(Cc3ccccc3)nn2)S(=O)(=O)C1 (configuration not stated)	-13.3%	–
Cc1ccc(NC(=O)c2nc(S(=O)(=O)Cc3cccc(C)c3)ncc2Cl)cc1	–	25.1 µM (active)
Cc1cc(Nc2cccc(C(F)(F)F)c2)nc2ccc(NC(=O)c3ccc(=O)[nH]c3)cc12	-8.82%	–
CC1CCCN(Cc2nc3c(c(=O)n(C)c(=O)n3C)n2CC(=O)c2ccccc2)C1 (configuration not stated)	0%	–
Cc1cnc(CNc2ncncc2-c2ccccc2Cl)cn1	-16.2%	–
CC1=Nc2cc(C(=O)N3CCC(C)CC3)ccc2Sc2ccc(Cl)cc21	-11.8%	–
CC(C)CC(NS(=O)(=O)c1ccc2c(c1)oc(=O)n2C)C(=O)NCc1ccccc1Cl (configuration not stated)	8.93%	–
COCCNC(=O)c1cc(-c2cccc(Cl)c2)on1	33.4%	–
O=S(=O)(c1cccc(-c2nnc3n2CCCCC3)c1)N1CCOCC1	30.2%	–
COC(=O)C1CCCCN1Cc1ccc2c(c1)CN(Cc1cc(OC)c3c(c1)OCO3)CCO2 (configuration not stated)	-17.6%	–
Cc1ccc(-n2nc(C)c3c(C)cc(=O)n(CC(=O)Nc4ccc(C(C)C)cc4)c32)cc1	-2.61%	–
CCCCN(CC)CCCNC(=O)CS(=O)(=O)Cc1nc(-c2cccc(OC)c2)oc1C	-3.14%	–
COc1ccccc1C1CN(CCNC(=O)C2=CCCC2)Cc2ccccc2O1 (configuration not stated)	34.4%	–
CCCCC/C=C\C/C=C\CCCCCCCCCC(=O)O	-17.4% [at 6.7 µM]	–
O=c1n(Cc2cccc(C(F)(F)F)c2)c2ccccc2c2nc(-c3ccccc3)nn12	-9.3%	–
CCc1cc2c(NC3CCCC3)ncnc2s1	–	25.1 µM (active)
O=c1oc2ccccc2cc1-c1cn(-c2ccccc2)c(=S)[nH]1	–	12.6 µM (active)
